This is an account of results in PubChem BioAssay (NCI).

Some test systems named below: T-47D breast; BT-549 breast; MDA-MB-435 melanoma; SW-620 colon; MCF7 breast; HCT-116 colon; HCC-2998 colon; KM12 colon.
Holding throughout (test): NCI-60 one-dose screen, 48 h (100 = growth as untreated, 0 = no growth, -100 = all killed)
Common to all, as to conditions: 10 µM unless noted

SMILES strings stand for the structures. About 83,000 compounds went through this panel and 20% of them were active in at least one assay; those are over-represented in the sample as a whole.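 Treatment: one concentration, 48 hours, 96-well format. Scoring: percent growth, with anything below 10 considered active.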 A number with no mark means an inactive call. Calls of active or inactive are those of the source.

With `COc1ccc(-c2cc(=O)c3c(OC)c4ccoc4cc3o2)cc1`, the growth is 87.2% in the test with T-47D breast; 113% with BT-549 breast; 89.6% in the test on MDA-MB-435 melanoma; 93.2% in the test on SW-620 colon; 98% with MCF7 breast; 98% in the test on HCT-116 colon. Also, the growth is 106% in the test on HCC-2998 colon and 100% in the test on KM12 colon.
Consider `c1ccc(CCNc2ncnc3[nH]ncc23)cc1`, for which the growth in the test on T-47D breast was 79.3%; with BT-549 breast it was 97.7%; in the test with MDA-MB-435 melanoma it was 112%; in the test with SW-620 colon it was 113%; in the test with MCF7 breast it was 130%; in the test with HCT-116 colon, 98.3%. Further, the results for the growth in the test with HCC-2998 colon and with KM12 colon were 115% and 109%, respectively.
As to `COc1cc(C(=O)/C=C/c2cccnc2Nc2ccc(Cl)cc2)cc(OC)c1OC`, the growth was -67.3% (active) with T-47D breast; -19.1% (active) in the test on BT-549 breast; -58% (active) in the test with MDA-MB-435 melanoma; -71.5% (active) in the test on SW-620 colon; -54.4% (active) in the test on MCF7 breast; -55.7% (active) with HCT-116 colon. For the same compound, the growth in the test with HCC-2998 colon was -84.3% (active); with KM12 colon, -86.8% (active).
Turning to `Cc1oc(-c2ccc(Cl)cc2Cl)cc1C(=O)Nc1nccs1`, the growth in the test with T-47D breast is 70.3%; in the test with BT-549 breast, 107%; in the test with MDA-MB-435 melanoma it was 100%; with SW-620 colon, 94.4%; in the test on MCF7 breast, 60.8%; in the test with HCT-116 colon it was 67.2%. The growth in the test on HCC-2998 colon is 109%; with KM12 colon, 98.7%.
In the case of `COC(=O)c1cccc(NC(=O)c2ccc(-c3cccc(N)c3)o2)c1`, the growth is 88.1% in the test on T-47D breast; 93.5% in the test on BT-549 breast; 98.8% in the test on MDA-MB-435 melanoma; 104% in the test on SW-620 colon; 92.4% with MCF7 breast; 108% in the test with HCT-116 colon. Moreover, the values for the growth with HCC-2998 colon and with KM12 colon were 101% and 98%, respectively.
For the compound `O=C(N(c1ccccc1)c1ccccc1)n1ccc2nc(Cl)nc(Cl)c21`, the growth in the test on T-47D breast is 34.2%; in the test on BT-549 breast, 47.2%; in the test with MDA-MB-435 melanoma, 37.9%; with SW-620 colon, 51.1%; with MCF7 breast, 32.5%; in the test with HCT-116 colon, 49.6%. Besides, the growth in the test on HCC-2998 colon was 91.5%; with KM12 colon, 55.7%.
As to `c1ccc(Cn2cc(-c3nc4ccccc4s3)c3cccnc32)cc1`, the growth in the test on T-47D breast is 94%; with BT-549 breast, 106%; in the test on MDA-MB-435 melanoma it was 104%; in the test on SW-620 colon, 105%; with MCF7 breast, 75.4%; in the test on HCT-116 colon it was 100%. Further, the growth in the test on HCC-2998 colon is 107%; in the test on KM12 colon, 92.6%.
With `Nc1nc2ncc(CCNc3ccc(C(=O)O)cc3)nc2c(=O)[nH]1`, the growth is 115% with T-47D breast; 124% in the test with BT-549 breast; 112% in the test with MDA-MB-435 melanoma; 110% in the test on SW-620 colon; 110% in the test with MCF7 breast; 104% in the test with HCT-116 colon. The growth with HCC-2998 colon was 117%; in the test on KM12 colon it was 111%.
Regarding `O=C1c2cc3c(cc2-c2c1c1ccc(F)cc1c(=O)n2C[C@H](O)[C@H](O)[C@H](O)CO)OCO3`, the growth with T-47D breast is -14.8% (active); with BT-549 breast, -11.3% (active); in the test on MDA-MB-435 melanoma, -75.6% (active); in the test on SW-620 colon, 1.12% (active); in the test with MCF7 breast, 0.35% (active); in the test on HCT-116 colon it was 9.02% (active). In addition, the growth is -50.2% (active) with HCC-2998 colon and 3.9% (active) in the test with KM12 colon.
With `CN1C(=O)C2(SCC(C(=O)NCc3ccccc3)N2C(=O)C2CCCCC2)c2ccccc21` (configuration not stated), the growth was 101% with T-47D breast; 98.3% in the test with BT-549 breast; 81.2% with MDA-MB-435 melanoma; 91.8% in the test with SW-620 colon; 94.8% in the test with MCF7 breast; 96.2% in the test with HCT-116 colon. The growth was 109% in the test on HCC-2998 colon and 92.1% with KM12 colon.
On to `N#CN1CC[C@H](C(=O)Nc2cc3cc(C(N)=O)ccc3cn2)C1`, for which the growth with T-47D breast is -21.6% (active); in the test on BT-549 breast it was -5.54% (active); with MDA-MB-435 melanoma, 3.57% (active); in the test on SW-620 colon, 6.39% (active); in the test with MCF7 breast, 6.05% (active); in the test on HCT-116 colon, 1.69% (active). The results for the growth in the test with HCC-2998 colon and in the test on KM12 colon were -1.56% (active) and 1.65% (active), respectively.
With `Cn1cc(-c2nonc2-c2cn(C)c3ccc(F)cc23)c2ccccc21`, the growth in the test on T-47D breast is 37.3%; with BT-549 breast, 56.1%; in the test with MDA-MB-435 melanoma, -26% (active); with SW-620 colon, 22%; with MCF7 breast, 21.3%; in the test on HCT-116 colon, 11.6%. The growth in the test on HCC-2998 colon was 25.9%; in the test on KM12 colon, 14.7%.
For `O=C(Cc1ccc(/C=C/C(=O)c2ncc[nH]2)cc1)Nc1ccccc1`, the growth in the test with T-47D breast is 39.9%; in the test with BT-549 breast, 54.2%; with MDA-MB-435 melanoma it was 57.3%; in the test on SW-620 colon, 14.2%; in the test on MCF7 breast, 9.95% (active); with HCT-116 colon, 44.2%. Moreover, the growth in the test on HCC-2998 colon is 90.4%; in the test with KM12 colon, 12.8%.
Consider `Nc1n[nH]c2ccc([C@@H]3Nc4ccc5[nH]ncc5c4[C@H]4C5C=CC(C5)[C@@H]34)cc12` (some centres not stated), for which the growth is 80% with T-47D breast; 3.98% (active) in the test with BT-549 breast; -28.1% (active) in the test on MDA-MB-435 melanoma; 22.8% in the test with SW-620 colon; 17.8% in the test on MCF7 breast; 6.63% (active) with HCT-116 colon. For the same compound, the growth with HCC-2998 colon was 14.3%; with KM12 colon, 10.4%.
